# Laboratory results taken from PubChem BioAssay (NCATS).
# Records with an inconclusive call do not appear. A call without a number means that no potency is given here. Activity calls are given as the source filed them. Calls come from the whole dose curve; as a rule, active = well fitted inhibition curve with a large enough effect; inconclusive = small, poorly fitted or top-dose-only effect; inactive = flat fitted curve, though single readings scatter.
# Assay: High Content Imaging Cell-Based qHTS for Inhibitors of the mTORC1 Signaling Pathway in MEF (Tsc2-/-, p53-/-) Cells (AID 2666);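 note: percent of cells scored positive for phospho-rpS6 Ser235/236 immunostaining by imaging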
# Conditions: series mostly up to 38.3 µM
# Text: NIH Molecular Libraries Probe Production Centers Network [MLPCN]
# NIH Chemical Genomics Center [NCGC]
# Assay Submitter (PI): Blenis, John; Hoffman, Greg; Harvard University
# NCGC Assay Overview: Thee mammalian target of rapamycin (mTOR) is an intracellular serine/threonine kinase Aberrant regulation of mTOR signaling plays a causative role in a number of human diseases, including cancer, benign tumors such as lymphangioleiomyomatosis (LAM) and Tuberous Sclerosis Complex (TSC), and metabolic diseases such as diabetes and obesity. This project aims to identify inhibitors of ribosomal protein S6 (rpS6) phosphorylation. The phosphorylation of rpS6 is a key event downstream of mTOR activation. The assay uses a phospho-specific antibody of phospho-rpS6 to detect inhibitors of mTOR activation. Mutations in the Tsc1 and Tsc2 genes are the underlying genetic lesions responsible for TSC, causing constitutive activation of the mTORC1 pathway and leading to profound effects on cell metabolism. Aberrant metabolism in cancer has recently received significant attention as a target to develop therapeutic agents in the treatment of cancer1. As Tsc2-/- cells have lost the ability to respond to energy and growth factor deprivation, these cells are unable to properly down regulate cellular biosynthetic processes in response to metabolic stress, and are thus extremely sensitive to glucose deprivation-induced death.2 A central goal of this project is to explore the unique cell survival and metabolic properties of cells with Tsc1 or Tsc2 by screening for compounds that selectively target the Tsc2-/- MEFs by screening both Tsc2-/- and WT MEF cell lines. We hope to better understand these aspects of TSC physiology in order to exploit them for therapeutic benefit.
# NCGC IN Cell Assay Protocol:
# For quantitative high throughput analysis of mTORC1 signaling, we developed a cell-based assay for immuno-fluorescence based detection of rpS6 phosphorylation on the Acumen Explorer that will be used a platform for the primary small molecule screen. Mouse embryonic fibroblasts (MEFs) are cultured in 1536-well plates using DMEM + 10% FBS. Twenty-four hrs after plating, test compounds (solubilized in DMSO) are delivered and incubated with the cells for 24 hrs at 37 degree Celsius. Following the incubation, media with compound is aspirated and the cells are fixed in 4% paraformaldehyde (PFA) containing PBS + 0.2% TX-100. Next, PFA is aspirated, cells are washed two times with PBS plus 0.2% TX-100 and the cells are blocked for 1 hr at room temperature (blocking buffer: LiCOR Blocking Buffer plus 0.2% TX-100). This is followed by aspiration and staining with Alexa-488 conjugated-phospho-rpS6 Ser235/236 antibody for 2 hours at room temperature (Cell Signaling Technology # 4803, 1:50 dilution in blocking buffer). Cells are washed two times with PBS plus 0.2% TX-100, and stained with 10 uM propidium iodide (PI) for 20-25 minutes for cell number measurement (1:500 dilution of Hoescht staining is also added for IN Cell imaging). Active wells which are selected (based on Acumen results) are imaged on the IN Cell 1000 (GE Healthcare) using the D360/40X and HQ480/40X excitation filters for the Hoechst and Alexa-488 cytoplasmic stains, respectively. The fluorescence emission filters used were HQ460/40M and HQ535/50M for the Hoechst and Alexa-488 cytoplasmic stains, respectively. The normalized phospho-S6 staining is calculated as the ratio of […] for the single concentration rapamycin control ([…] nM) and DMSO columns. […] Inhibition of the pathway is defined based on the normalized phospho-S6 intensity in rapamycin treated cells. Each treatment is reported as the % positive cells in the well, where thresholds are defined by selecting wells with the highest and lowest signal and differentiating between the % non-active and % active populations. […]
# Potency is the fitted concentration of half-maximal effect.
row,Compound,Potency
1,O=c1c(O)c(-c2cc(O)c(O)c(O)c2)oc2cc(O)cc(O)c12,inactive
2,Cc1cc(O)c2c(c1)C(=O)c1cc(O)cc(O)c1C2=O,inactive
3,CC1(C)C(=O)N(CCN2CCC(C(=O)c3ccc(F)cc3)CC2)c2ccccc21,inactive
4,CC(=O)O[C@H]1C(=O)[C@@]2(C)C([C@H](OC(=O)c3ccccc3)[C@]3(O)C[C@H](OC(=O)[C@H](O)[C@@H](NC(=O)c4ccccc4)c4ccccc4)C(C)=C1C3(C)C)[C@]1(OC(C)=O)CO[C@@H]1C[C@@H]2O (stereo not given in full),inactive
5,NC(=NCc1ccccc1)NC(=O)c1nc(Cl)c(N)nc1N,inactive
6,OC(CN1CCN(c2cccc(Cl)c2)CC1)C(c1ccccc1)c1ccccc1 (stereo not given),inactive
7,O=C1c2ccccc2-c2n[nH]c3cccc1c23,inactive
8,Nc1ccn([C@@H]2O[C@H](CO)[C@@H](O)C2O)c(=O)n1 (stereo not given in full),inactive
9,NNc1nncc2ccccc12,inactive
10,CC1(C)NC(=O)N(c2ccc([N+](=O)[O-])c(C(F)(F)F)c2)C1=O,inactive
11,O=c1cc(N2CCOCC2)oc2c(-c3ccccc3)cccc12,9.27 µM (active)
12,CC(C)c1ccc2c(c1)c(SC(C)(C)C)c(CC(C)(C)C(=O)O)n2Cc1ccc(Cl)cc1,inactive
13,Oc1ccc(-c2nc(-c3ccc(F)cc3)c(-c3ccncc3)[nH]2)cc1,inactive
14,O=c1c(O)c(-c2ccc(O)cc2O)oc2cc(O)cc(O)c12,inactive
15,O=C(c1ccccc1)c1ccc2n1CCC2C(=O)O (stereo not given),inactive
16,O=c1ccc2ccc(O)c(O)c2o1,inactive
17,CNC[C@H](O)c1ccc(O)c(O)c1,inactive
18,O=C(CCc1ccc(O)cc1)c1c(O)cc(O)cc1O,inactive

row,Compound,Potency
1,Cc1cccc(C#Cc2ccccc2)n1,inactive
2,CC(=O)N1CCN(c2ccc(OC[C@H]3CO[C@](Cn4ccnc4)(c4ccc(Cl)cc4Cl)O3)cc2)CC1,inactive
3,Nc1nc(N)c(N=O)c(OCC2CCCCC2)n1,14.7 µM (active)
4,O=C(O)c1cccnc1Nc1cccc(C(F)(F)F)c1,inactive
5,CCOC(=O)C(C)Oc1cccc2c(=O)n(CC(=O)Nc3ccc4c(c3)OCCO4)ccc12 (stereo not given),inactive
6,CCN(CC)C(=S)SSC(=S)N(CC)CC,1.85 µM (active)
7,COc1ccccc1N1CCN(CCN(C(=O)C2CCCCC2)c2ccccn2)CC1,inactive
8,C[C@@H](N)C1CCC(C(=O)Nc2ccncc2)CC1 (stereo not given in full),inactive
9,Oc1ccc2ccccc2c1SSc1c(O)ccc2ccccc12,inactive
10,O=C1NC(=O)C(c2ccccc2[N+](=O)[O-])=C1Nc1ccc(O)c(Cl)c1,inactive
11,Cc1c(OCC(F)(F)F)ccnc1CS(=O)c1nc2ccccc2[nH]1 (stereo not given),inactive
12,COc1cc2c(cc1OC)C1CC(=O)C(CC(C)C)CN1CC2 (stereo not given),inactive
13,O=C1c2c(O)cc(O)cc2OC(c2ccc(O)c(O)c2)C1O (stereo not given),inactive
14,C[C@H](Cc1ccc(O)c(O)c1)[C@@H](C)Cc1ccc(O)c(O)c1,inactive
15,Nc1nc(OCc2ccccc2)c2[nH]cnc2n1,inactive
16,CN(C)CCCC1(c2ccc(F)cc2)OCc2cc(C#N)ccc21 (stereo not given),inactive
17,COc1cc2nc(N3CCN(C(=O)C4CCCO4)CC3)nc(N)c2cc1OC (stereo not given),inactive
